Results filed as inconclusive are left out. Entries that show only a call come without a potency. Activity calls are given as the source filed them. Calls come from the whole dose curve; as a rule, active = well fitted inhibition curve with a large enough effect; inconclusive = small, poorly fitted or top-dose-only effect; inactive = no such curve, though single readings can be large or run the other way.

We go through 20 compounds from PubChem BioAssay (NCATS).

Cytochrome P450 3A7 (Homo sapiens), sequence (P24462 whole entry, looked up): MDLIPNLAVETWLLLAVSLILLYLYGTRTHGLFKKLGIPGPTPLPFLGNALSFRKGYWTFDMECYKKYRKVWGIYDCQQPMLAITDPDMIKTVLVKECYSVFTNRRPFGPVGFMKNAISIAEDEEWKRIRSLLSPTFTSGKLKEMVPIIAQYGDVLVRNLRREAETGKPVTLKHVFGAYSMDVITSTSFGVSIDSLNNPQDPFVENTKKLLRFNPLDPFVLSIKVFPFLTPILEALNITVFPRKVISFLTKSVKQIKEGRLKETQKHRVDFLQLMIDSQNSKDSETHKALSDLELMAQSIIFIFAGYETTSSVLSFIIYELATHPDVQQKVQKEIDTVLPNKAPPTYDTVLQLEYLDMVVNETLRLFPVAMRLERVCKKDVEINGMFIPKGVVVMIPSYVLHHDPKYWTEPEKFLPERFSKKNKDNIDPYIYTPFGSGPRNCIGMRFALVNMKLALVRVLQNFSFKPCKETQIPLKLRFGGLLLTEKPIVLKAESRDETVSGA

This assay addresses Cytochrome P450 3A7 (Homo sapiens) (UniProt P24462). Nature of the assay: Cytochrome P450 family 3 subfamily A member 7 (CYP3A7) small molecule antagonists: luciferase biochemical qHTS assay (AID 1963596). Note: nearly all actives have a fitted effect of over 40% in size. The following applies: P450-Glo CYP3A7 enzyme luminescence, 1 h; series mostly up to 57.4 µM. The method in brief:
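In this luminescent screen, enzyme and proluciferin substrate meet test compound for 10 min before NADPH regeneration solution drives a 1 h room-temperature reaction; detection reagent halts turnover and luminescence is read 20 min later.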
(In general: In qHTS, concentration-response curves come from the screen itself.)
Consider `CCN(CC)CC(=O)Oc1ccc(NC(C)=O)cc1`, for which the Potency entry is “inactive”.
For `COC(=O)c1nc(Cl)c(Cl)nc1N`, the Potency result was “inactive”.
The value for `OC[C@@H](O)[C@@H](O)[C@H](O)[C@H](O)CO` was “inactive”.
With `CC(=O)N(CC(O)CN(C(C)=O)c1c(I)c(C(=O)NCC(O)CO)c(I)c(C(=O)NCC(O)CO)c1I)c1c(I)c(C(=O)NCC(O)CO)c(I)c(C(=O)NCC(O)CO)c1I` (stereo not given), the Potency result is “inactive”.
Regarding `O=c1[nH]c(=O)n([C@H]2C[C@H](O)[C@@H](CO)O2)cc1I`, the Potency result was “inactive”.
On to `CC(C)(C)NC[C@H](O)COc1nsnc1N1CCOCC1`, for which the Potency result was “inactive”.
As for `Clc1ccccc1-c1nc(-c2ccncc2)no1`, the Potency result is “inactive”.
Consider `CCCCOCCOC(=O)c1cccnc1`, for which the Potency result was “inactive”.
Next, `NC1CCN(c2cccc(Cl)n2)CC1`: “inactive”; `CC(=O)N[C@@H](Cc1ccc(O)cc1)C(=O)O`: “inactive”.
The value for `CC(=O)c1ccc(OCC(=O)N2CCCCC2)cc1` was “inactive”; that for `C=C(C)C(=O)OCC(O)CO` (stereo not given) was “inactive”; that for `CC(=O)NO` was “inactive”.
The value for `CC1(C)OC[C@@H](COC(=O)CCc2ccc(OC[C@@H](O)CNCCNC(=O)N3CCOCC3)cc2)O1` was “inactive”; that for `N[C@@H](CCC(=O)N[C@@H](CS)C(=O)NCC(=O)O)C(=O)O` was “inactive”.
Take `CN=C(N)NC(=O)Nc1c(C)cccc1C`: the Potency result is “inactive”.
Consider `COc1cc2nc(-c3cc(F)ccc3O)nc(N[C@@H]3CNC[C@H]3C(C)(C)O)c2cc1OC`, for which the Potency entry was “inactive”.
For the compound `Nc1ncnc2c1ncn2Cc1c(F)cccc1Cl`, the Potency result is “inactive”.
Next, `NCCS`: “inactive”; `CCN1CCN(Cc2ccc(NC(=O)c3ccc(C)c(NC(=O)c4cncc(-c5cccs5)c4)c3)cc2C(F)(F)F)CC1`: “inactive”.
